Out of some 330,000 compounds screened, about 1,700 (0.52%) were called active. The sample holds actives, similar compounds and a random draw of the others, so the mix is not that of the screen.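 Rule for the calls: active = GFP response versus DMSO above a set limit, roughly screen mean plus 3 SD (cut at about 180% in these data); inconclusive = fewer than 70 cells counted for a yeast strain; inactive = the rest.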
Assay: modulators of MEP2-GFP levels in yeast, primary screen, S. cerevisiae, multiplex flow cytometry, MLPCN library (AID 2016);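 note: median GFP fluorescence of the barcode-gated MEP2-GFP cells per well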
Settings: S. cerevisiae MEP2-GFP strain, 3 h, at 10 µM, stronger effect = higher value, 100% = DMSO control level

SMILES | GFP response vs DMSO
COc1ccc(CC(NC(C)=O)C(=O)NC2CCN(C(=O)c3ccc(OC)c(OC)c3)CC2)cc1OC (stereo not given) | 95.1% (inactive)
COc1cc(COCC(O)CN2CCN(Cc3ccc4c(c3)OCO4)CC2)cc(OC)c1OC (stereo not given) | 100% (inactive)
Cc1ccc2c(c1)N(CC(=O)NCCc1ccc(Cl)cc1)C(=O)c1cccnc1O2 | 110% (inactive)
C/C(Cl)=C\Cn1c(Nc2cccc(C)c2)nc2c1c(=O)n(C)c(=O)n2C | 91.5% (inactive)
CCC(=C/c1sc2ccc3ccccc3c2[n+]1C)/C=C1\Sc2ccc3ccccc3c2N1C | 285% (active)
O=C1N(Cc2ccc3c(c2)OCO3)c2ccccc2C1(O)c1c[nH]c2ccccc12 (stereo not given) | 104% (inactive)
Fc1ccc(/C=N/Nc2nc(-c3cccnc3)nc3ccccc23)cc1 | 195% (active)
O=C(Nc1ccc(F)c([N+](=O)[O-])c1)C1CC(=O)N(Cc2ccccc2)C1 (stereo not given) | 101% (inactive)
CCOc1ccc(C(C(=O)NCCOC)N(CCOC)C(=O)CCC(=O)Nc2ccccn2)cc1 (stereo not given) | 296% [may fluoresce violet] (active)
CC1CCC(NS(=O)(=O)c2ccc3c(c2)n(C)c(=O)c(=O)n3C)CC1 (stereo not given) | 102% (inactive)
Cc1cc(=O)oc2c3c(cc(OCC(=O)NCc4ccccn4)c12)OC(C)(C)CC3 | 100% (inactive)
Cc1nc2c(ncn2-c2ccccc2)c(=O)n1NC(=O)CN1CCCC1 | 194% [may fluoresce violet] (active)
COc1c(O)ccc2c1CN1CCc3cc4c(cc3C1C2)OCO4 (stereo not given) | 205% (active)
COc1ccc2c(c1)C(=C(C#N)C#N)C(=O)N2CCc1ccccc1 | 103% (inactive)
COc1ccc(CN2CCn3ncc(C(=O)Nc4ccc(Cl)cc4Cl)c3C2=O)cc1 | 107% (inactive)
COc1ccccc1CN1CCCC(N2CCN(c3ccc(F)cc3)CC2)C1 (stereo not given) | 485% [may fluoresce violet] (active)
COCCn1c(C)cc(C(=O)CSc2nnc(C3CC3)n2C2CC2)c1C | 101% (inactive)
Cc1ccc(C(=O)Nc2ccn(C)n2)cc1 | 109% (inactive)
CCOc1ccc(Br)cc1CSC(=N)N | 103% (inactive)
O=C(COC(=O)/C=C/c1cccc(Cl)c1)NCCc1ccccc1 | 114% (inactive)
Cc1ccc(CCNC(=O)c2ccc3nc4ccccc4c(=O)n3c2)cc1 | 112% (inactive)
C/C(=N\NC(=O)c1cccnc1)c1ccc(-n2ccnc2)cc1 | 89.5% (inactive)
CSc1ccc(C#N)cc1NC(=O)c1cccc(Cl)c1 | 102% (inactive)

SMILES | GFP response vs DMSO
O=C(CSc1nnc(-c2ccncc2)n1-c1ccc(Cl)cc1)Nc1ccc(C(=O)O)cc1 | 101% (inactive)
CC[n+]1cc(C)ccc1/C=C/c1ccc(N(C)C)cc1 | 180% (active)
Cc1cc(OCC(=O)Nc2c(C)n(C)n(-c3ccccc3)c2=O)ccc1[N+](=O)[O-] | 112% (inactive)
CCN(CCn1cccn1)C(=O)CC1C(=O)NCCN1Cc1cccc(OC)c1OC (stereo not given) | 100% (inactive)
CC(C)(C)NC(=O)C(c1ccco1)N(Cc1ccc2c(c1)OCO2)C(=O)Cn1nnc2ccccc21 (stereo not given) | 101% (inactive)
CCS(=O)(=O)Nc1ccc(C2=NN(C(C)=O)C(c3cccs3)C2)cc1 (stereo not given) | 107% (inactive)
CCOc1ncccc1C(=O)OCC(=O)N1c2ccccc2CC1C (stereo not given) | 92.2% (inactive)
Cc1noc(C)c1-c1nc(CSc2ccc(Cl)cc2)no1 | 105% (inactive)
Cc1cccc(C)c1NC(=O)CS(=O)CC(=O)N1CCN(c2ccccc2)CC1 (stereo not given) | 102% (inactive)
CN(C)S(=O)(=O)c1cc(C(=O)Nc2ccn(C)n2)c(Cl)cc1Cl | 7710% [may fluoresce green] (active)
O=C(NCC(=O)N1CCN(c2ccccc2F)CC1)c1cccs1 | 111% (inactive)
COC(=O)CCSc1cc([N+](=O)[O-])cc2c1c(C1OCCS1)nn2-c1ccccc1 (stereo not given) | 107% (inactive)
O=S(=O)(Nc1ncccn1)c1ccc(NS(=O)(=O)c2cccc(Cl)c2Cl)cc1 | 103% (inactive)
COc1ccc(CNC(=O)CN2CCC(n3nnc4cc(F)ccc43)CC2)cc1 | 88.8% (inactive)
CCOc1ccc(CN(C)C(=O)c2ccc(=O)[nH]c2)cc1 | 104% (inactive)
Cc1cc(C)cc(N(CC(=O)NC2CCCC2)C(=O)CCC(=O)Nc2nccs2)c1 | 107% (inactive)
C=CC[C@@H](Cc1ccc(F)cc1)C(=O)OC[C@H]1CCCN1C(=O)[C@H](CC=C)CC(=O)N(CCO)Cc1ccccc1 | 103% (inactive)
CCc1ccccc1S(=O)(=O)Cc1ccc(C(=O)NCCc2ccccc2)o1 | 109% (inactive)
Cc1ccc(SCc2cc(=O)[nH]c(N3CCCCC3)n2)cc1 | 96.5% (inactive)
CC1CCN(S(=O)(=O)c2nnc(NC(=O)COc3ccccc3F)s2)CC1 | 98.5% (inactive)
O=C(N/N=C/c1cccnc1)c1ccc(NC(=O)c2ccc(F)cc2)cc1 | 99.6% (inactive)
Cc1ccccc1NC(=O)C1CCCN(C(=O)NCc2ccccc2)C1 (stereo not given) | 105% (inactive)
NCCCCCC(=O)N/N=C/c1ccc2nccnc2c1 | 673% [may fluoresce violet] (active)

SMILES | GFP response vs DMSO
Cc1cccc(-c2nc(CS(=O)CC(=O)NC(C)CCc3ccccc3)c(C)o2)c1 (stereo not given) | 98.7% (inactive)
COc1cc(Cl)c(C)cc1NC(=O)CSc1nnc(CN2CCCC2)o1 | 105% (inactive)
O=C(Nc1ccccc1Cl)N1CCN(c2ccc3nncn3n2)CC1 | 97.1% (inactive)
CC(CN1CCOCC1)OC(=O)c1ccc(C(C)(C)C)cc1 (stereo not given) | 110% (inactive)
O=C(N/N=C/c1ccc(Cl)c(Cl)c1)c1ccc2nc[nH]c2c1 | 97.5% (inactive)
COc1ccc(-c2nnn(Cc3nc(N)nc(N4CCCCC4)n3)n2)cc1 | 107% (inactive)
CCC1(C)Cc2c(sc3[nH]c(=S)n(Cc4ccccc4)c(=O)c23)CO1 (stereo not given) | 234% [may fluoresce violet] (active)
CCOC(=O)Cc1csc(NC(=O)CN(C)S(=O)(=O)c2ccc3c(c2)CCC(=O)N3)n1 | 96% (inactive)
COCC(C)OC(=O)c1c(N)n(CCCN2CCOCC2)c2nc3ccccc3nc12 (stereo not given) | 210% [may fluoresce violet] (active)
O=C(O)c1cc(S(=O)(=O)NC2CCCc3ccccc32)ccc1O (stereo not given) | 232% [may fluoresce violet] (active)
CNC(=O)Nc1cc(C(C)(C)C)no1 | 107% (inactive)
Cc1ccc(C2(c3ccc(C)cc3)NC(=O)N(Cc3c(C)noc3C)C2=O)cc1 | 91.9% (inactive)
Cn1c(CCC(=O)OCC(=O)NCc2ccccc2Cl)nc(=O)c2ccccc21 | 99.4% (inactive)
COc1cc(CCC(=O)Nc2ccncc2Cl)cc(OC)c1OC | 101% (inactive)
COc1ccc(NS(=O)(=O)c2cc(C(=O)Nc3ccccc3C(=O)O)ccc2C)cc1 | 95.4% (inactive)
CCOC(=O)N1CCN(C(=O)COc2ccc(Br)cc2)CC1 | 104% (inactive)
CCOC(=O)c1c(CN(C)C)n(-c2ccccc2)c2cc(Br)c(O)cc12 | 96.5% (inactive)
CCOc1cc2[nH]c(=O)n(CCC(=O)NCc3ccc(OC)cc3)c(=O)c2cc1OCC | 223% [may fluoresce violet] (active)
C/C(=N/NS(=O)(=O)c1ccccc1)c1ccc(NC(=O)C(F)(F)F)cc1 | 219% (active)
CC(C)(C)C1CCC(C(=O)NCC(c2cccs2)N2CCOCC2)CC1 (stereo not given) | 99% (inactive)
CCCCCn1c(=O)[nH]c2cc(C(=O)NCCCN3CCCCC3C)ccc2c1=O (stereo not given) | 127% (inactive)
CCN(C[C@H]1N[C@@](Cc2ccccc2)(C(=O)OC)[C@H]2C(=O)N(Cc3ccccc3)C(=O)[C@@H]12)C(=O)c1ccc(C)cc1 | 84.7% (inactive)
Cc1ccc(C(=O)Nc2c(C#N)c(C)c(C)n2Cc2ccccc2)cc1 | 364% [may fluoresce violet] (active)

SMILES | GFP response vs DMSO
COc1ccc2[nH]c(=O)c(C3c4cc(OC)c(OC)cc4CCN3C(=O)c3ccco3)cc2c1 (stereo not given) | 105% (inactive)
CC1CCN(C(=O)/C(=C\c2ccccc2)NC(=O)c2ccccc2)CC1 | 106% (inactive)
CCn1c(=S)[nH]c2sc3c(c2c1=O)CCCCC3 | 106% (inactive)
CC(=O)N(C)c1ccc(NC(=O)C(F)(F)F)cc1 | 100% (inactive)
CCOC(=O)c1c(CN2CCOCC2)n(-c2ccccc2)c2ccc(O)cc12 | 240% [may fluoresce violet] (active)
CCC(CO)Oc1cc(NC(=O)c2ccc(Cl)cc2)c2ncn(C(C)C)c2c1 (stereo not given) | 102% (inactive)
CCc1cccc(C)c1NS(=O)(=O)c1cc(Br)cnc1N | 105% (inactive)
Cc1ccc(-c2csc(N(Cc3ccco3)C(=O)c3cccs3)n2)cc1 | 109% (inactive)
COCCN1C(=O)N[C@@H](c2ccccc2)C(C(=O)OC)=C1C | 91.3% (inactive)
COCCN1C(=O)N[C@@H](CCc2ccccc2)[C@H](C(C)=O)[C@H]1C | 86.4% (inactive)
CCCCn1c(N)c(N(CC)C(=O)c2ccc(N(C)S(=O)(=O)c3ccc(C)cc3)cc2)c(=O)[nH]c1=O | 98% (inactive)
O=C(CN1CCCCCC1)Nc1c(Cl)cc(Cl)cc1Cl | 98.7% (inactive)
O=C(C(Cc1ccccc1)n1cccc1)N1CCN(C2CCCCC2)CC1 (stereo not given) | 96.8% (inactive)
O=S(=O)(NC1CC1)c1ccc(F)c(F)c1 | 101% (inactive)
COc1ccccc1C(=O)NCC(=O)OCC(=O)Nc1nnc(-c2ccccc2)o1 | 99.7% (inactive)
CCOC(=O)c1[nH]c(C)c(C(=O)OCC(=O)N2c3ccccc3CC2C)c1C (stereo not given) | 105% (inactive)
COc1cc(C)c(Cl)cc1S(=O)(=O)n1ccnc1 | 92% (inactive)
O=C(CS(=O)(=O)c1cn(Cc2cccc(F)c2)c2ccccc12)N1CCCCC1 | 236% [may fluoresce violet] (active)
CCOc1cc(/C=N/NC(=O)OC)ccc1OCCSc1ccc(Cl)cc1 | 94.9% (inactive)
COc1ccc(OC)c(NC(=O)CSc2nc(-c3ccccc3)cc(=O)[nH]2)c1 | 107% (inactive)
CC(=N\NC(=O)c1cc(Br)ccc1O)/C(=N/O)C(=O)Nc1ccccc1 | 102% (inactive)

Source: PubChem BioAssay AID2016 (NMMLSC, 2009)
